Screening data: PubChem BioAssay, several laboratories
HSP90 refold inh – blocks HSP90-mediated luciferase refolding in reticulocyte lysate; Rabbit reticulocyte lysate, luciferase refolding luminescence, 3 h; inhibition, % at 5.6 µM; actives 0.91% (n = 290,000);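 active = inhibition above the screen-wide mean plus 3 SD, computed separately per campaign, cut at about 16% in these data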;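 also: 0% = DMSO wells and 100% = 60 µM geldanamycin wells; inhibitors lower the luminescence because luciferase stays unfolded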
LGR2 inh – Drosophila LGR2 receptor signaling inhibition | HEK293 LGR2, CRE-luciferase, bursicon-stimulated, 4 h | inhibition, % at 9.99 µM | actives 0.35% (n = 380,000) | AID 720647;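 active = drop in luminescence signal, shown as inhibition above about 50% in the replicate tests, limit read from the data, passing the limit was not always enough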;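 also: agonist challenge used bursicon conditioned medium at about half maximal strength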
TROY NFkB inh – inhibitors of TROY-dependent NF-kB signaling; Q293 LMP1-TROYcd NF-kB luciferase reporter, 4 h; inhibition, % at 10 µM; actives 0.98% (n = 360,000); AID 1347056;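 active = compounds whose plate-normalised and pattern-corrected inhibition of the luciferase reporter signal at the single screening dose is 50% or more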
TWEAK Fn14 block – blocks TWEAK-Fn14 interaction in a reporter cell assay. TWEAK-stimulated Fn14 reporter cells, luciferase luminescence, 8 h. AID 1159606. actives 2% (n = 360,000). inhibition, % at 10 µM; in the data active = inhibition above about 50%
Active calls of the source: *; x = no result given. Most compounds without a hit are left out; they make up all but 2.2% or so of the library.

SMILES	HSP90 refold inh	LGR2 inh	TROY NFkB inh	TWEAK Fn14 block
Cc1ccccc1S(=O)(=O)N1C[C@H](O)COC[C@H]2O[C@@H](CC(=O)N3CCOCC3)CC[C@@H]21	x	4	x	x
CN1c2ccc(C#Cc3cccnc3)cc2[C@@H]2[C@@H](CCN2C(=O)C2CCC2)[C@H]1CO	x	5	x	x
CO[C@H]1CN(C)C(=O)c2ccc(NC(=O)Cc3ccccc3)cc2OC[C@H](C)N(C(C)=O)C[C@H]1C	x	-1	x	x
CO[C@H]1CN(C)C(=O)c2ccc(NC(C)=O)cc2OC[C@H](C)N(C(=O)CC2CC2)C[C@H]1C	x	0	x	x
Cc1ccc2sc(NNC(=O)c3cc(=O)c4ccccc4o3)nc2c1C	18*	-44	-5	-31
c1ccc(-c2csc(NNC3=NCCCCC3)n2)cc1	-1	3	53*	41
CCC(=O)Nc1ccccc1-c1nnn(CC(=O)N2c3ccccc3CC2C)n1 (stereo not drawn)	0	19	5	0
N#Cc1ccccc1OCCn1cncn1	5	11	6	4
CC(C)NC(=O)Nc1cccc2c1O[C@@H](CN(C)C(=O)Nc1ccc(F)cc1)[C@@H](C)CN([C@@H](C)CO)C2=O	x	-2	x	x
CC1C(=O)C(C)C(c2ccccc2)N(N=O)C1c1ccccc1 (stereo not drawn)	x	0	-17	7
O=C(Nc1nc(-c2ccc(S(=O)(=O)N3CCCC3)cc2)cs1)C1COc2ccccc2O1 (stereo not drawn)	0	x	37	61*
CC(C)C(=O)N1CCN(c2ccc(NC(=O)COc3ccccc3[N+](=O)[O-])cc2)CC1	-1	63*	49	75*
COc1ccc(NC(=O)/C(C#N)=C/c2cc(C)n(-c3ccc(N4CCOCC4)c([N+](=O)[O-])c3)c2C)cc1	-3	-9	38	79*
CCOc1ccccc1C=C1CCc2ccccc2C1=O	x	-25	-25	-28
Cc1cc(N/N=C/c2ccc(O)cc2O)nc(-c2ccccc2O)n1	-2	x	20	65*
Cc1cc(C)cc(NC(=O)Cn2c(SCc3cc(C)ccc3C)nc3ccncc32)c1	16*	x	x	x
COc1ccc(C#Cc2cnc3c(c2)C(=O)N([C@H](C)CO)C[C@@H](C)[C@@H](CN(C)C(C)=O)O3)cc1	x	-26	x	x
CN1CCN(C(=O)C[C@@H]2CC[C@H]3[C@H](COc4ccc(NC(=O)C5CCOCC5)cc4C(=O)N3C)O2)CC1	x	6	x	x
COc1ccc2c(C)nc(Nc3nc(C)c(C)c(=O)[nH]3)nc2c1	-3	x	12	53*
Cc1ccc2nc(NC(=O)CSCC(=O)OCC(=O)c3ccc(Br)cc3)sc2c1	50*	x	64*	74*
C[C@@H]1CN([C@@H](C)CO)C(=O)c2cc(NC(=O)CCCN(C)C)ccc2O[C@H]1CN(C)Cc1ccc(-c2ccccc2)cc1	x	-12	x	x
COc1ccc(Cc2c(C(C)(C)C)nc3ccc(Br)cn23)c(C)c1	x	x	93*	2
CC(=O)NNc1ncnc2c1cnn2-c1ccc(C)c(C)c1	5	-5	54*	66*
COc1ccc(-c2cccc(-c3cc(=O)oc4cc(OC)cc(OC)c34)c2)cc1	x	-7	20	5
NS(=O)(=O)c1ccc(CCNC(=O)/C=C/c2ccc(S(=O)(=O)N3CCOCC3)cc2)cc1	x	-2	-14	84*
SMILES	HSP90 refold inh	LGR2 inh	TROY NFkB inh	TWEAK Fn14 block
CCOc1ccc(C(=O)NCCCCNC(=O)c2ccc(OCC)cc2)cc1	-2	-14	7	-15
COCC(=O)Nc1ccc2c(c1)OC[C@@H](C)N(C(=O)Cc1cccnc1)C[C@H](C)[C@H](OC)CN(C)C2=O	x	-5	x	x
CC(C)CC#Cc1ccc([C@@H]2[C@@H](CO)N3C(=O)CN(C(=O)NC4CCCC4)C[C@H]23)cc1	x	-18	x	x
CNC(=O)C[C@H]1CC[C@H]2[C@H](COc3ccc(NC(=O)c4ccccc4Cl)cc3C(=O)N2C)O1	x	2	x	x
Cc1ccnc(NC(=O)c2ccccc2NC(=O)c2ccccc2)c1	4	-11	15	9
COc1ccc2c(=O)c(-c3ccc4c(c3)OCO4)coc2c1	-1	69*	20	70*
CCN1CCN(c2ncnc3c2cnn3-c2ccc(C)cc2C)CC1	x	8	5	-15
O=C1c2ccccc2OC2(C=Cc3ccccc3O2)N1Cc1ccccc1 (stereo not drawn)	-1	13	x	76*
C[C@@H]1CN([C@H](C)CO)C(=O)c2cc(NC(=O)Cc3cn(C)c4ccccc34)ccc2O[C@H]1CN(C)C(=O)Nc1ccc(C(F)(F)F)cc1	x	7	x	x
Cc1cc(C)c2[nH]c(=O)c(CN(Cc3cccs3)C(=S)NCc3ccco3)cc2c1	1	-13	39	64*
CC(C)(C)CC(C)(C)NC1=CC(=O)OC12CCCCC2	0	x	-3	-3
Cc1ccc(S(=O)(=O)N[C@@H]2CC[C@@H](CCNC(=O)Cc3ccccn3)O[C@H]2CO)cc1	x	-20	x	x
O=C(NNCc1ccccc1)c1ccccc1	x	-11	24	65*
CNC(=O)COC(=O)c1cc(F)c(F)cc1Cl	1	x	0	87*
CC(c1ccco1)N(C(=O)c1ccccc1NS(=O)(=O)c1ccc(Cl)c([N+](=O)[O-])c1)c1ccccn1 (stereo not drawn)	0	9	71*	38
CCCC#Cc1ccc2c(c1)O[C@@H](CN(C)CC1CCOCC1)[C@H](C)CN([C@H](C)CO)S2(=O)=O	x	16	x	x
C/C(=C\c1ccc(Br)cc1)C(=O)c1c(C)cc(C)[nH]c1=O	-1	44	45	52*
C[C@H](CO)N1C[C@H](C)[C@H](CN(C)C(=O)Nc2ccc(F)cc2)Oc2c(NS(=O)(=O)c3ccc(F)cc3)cccc2C1=O	x	-9	x	x
COC(=O)[C@H](Cc1ccccc1)NC(=O)N(C)Cc1ccccc1	-4	-24	-8	4
O=C(N/N=C/c1ccc2cccnc2c1)c1ccco1	14	42	32	52*
O=C(CCCn1c(=S)[nH]c2ccccc2c1=O)N1CCN(c2cccc(Cl)c2)CC1	-3	x	52*	51*
O=C(O)c1ccccc1-c1ccc(C=c2sc3nc4cc(Br)cnc4n3c2=O)o1	x	2	14	54*
c1ccc(Cn2ncc3c(N4CCN(c5ccccc5)CC4)ncnc32)cc1	x	66*	72*	64*
CCC(C)NC(=O)CSc1nnc(-c2c[nH]c3ccccc23)o1 (stereo not drawn)	17*	11	-9	-14
CC(C)c1ccc(/C=C(\c2nc3ccccc3[nH]2)S(=O)(=O)c2ccccc2)cc1	10	59*	6	94*
CC(=O)N(\C=C/C=C/C=C1\Sc2ccccc2C1=O)c1ccccc1	-2	-15	-11	0
O=C(Nc1nc2ccccc2[nH]1)c1ccc([N+](=O)[O-])cc1	3	-66	-35	35
Cc1cccc2sc(NNC(=O)c3cc(=O)c4ccccc4o3)nc12	-5	-54	-16	14
O=C(C[C@H]1CC[C@@H]2[C@H](COC[C@@H](O)CN2S(=O)(=O)c2ccc(F)cc2)O1)NCC1CC1	x	-3	x	x
